Results as given in PubChem BioAssay (NCI).
Compounds without any hit were thinned out: in the full panel of roughly 83,000, 20% have a hit.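 Growth was measured after 48 h exposure to one concentration of compound in 96-well plates. Values under 10 count as active.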 A number with no mark means an inactive call. Calls of active or inactive are those of the source.

What was measured:
Assay in all cases: NCI-60 one-dose screen, 48 h (100 = growth as untreated, 0 = no growth, -100 = all killed)
Conditions in all cases: 10 µM
DU-145 prostate = test system: DU-145 prostate
K-562 leukemia = test system: K-562 leukemia
MALME-3M melanoma = test system: MALME-3M melanoma
MDA-MB-231 breast = test system: MDA-MB-231 breast
SF-268 CNS = test system: SF-268 CNS
SF-295 CNS = test system: SF-295 CNS
SF-539 CNS = test system: SF-539 CNS
UACC-257 melanoma = test system: UACC-257 melanoma
M14 melanoma = test system: M14 melanoma
HCT-15 colon = test system: HCT-15 colon
SNB-75 CNS = test system: SNB-75 CNS
SNB-19 CNS = test system: SNB-19 CNS
U251 CNS = test system: U251 CNS
PC-3 prostate = test system: PC-3 prostate
SK-MEL-5 melanoma = test system: SK-MEL-5 melanoma
UACC-62 melanoma = test system: UACC-62 melanoma
LOX IMVI melanoma = test system: LOX IMVI melanoma
SK-MEL-28 melanoma = test system: SK-MEL-28 melanoma
RXF 393 renal = test system: RXF 393 renal
HT29 colon = test system: HT29 colon

COc1cc(NC(=O)C2=C(N3CCOCC3)/C(=C/c3ccc(Cl)cc3)CC2)cc(OC)c1OC
growth (DU-145 prostate): 99.4%
growth (K-562 leukemia): 49.7%
growth (MALME-3M melanoma): 93.6%
growth (MDA-MB-231 breast): 91.6%
growth (SF-268 CNS): 114%
growth (SF-295 CNS): 118%
growth (SF-539 CNS): 101%
growth (UACC-257 melanoma): 59.5%
growth (M14 melanoma): 97.3%
growth (HCT-15 colon): 73%
growth (SNB-75 CNS): 90.5%
growth (SNB-19 CNS): 79.3%
growth (U251 CNS): 91.2%
growth (PC-3 prostate): 44.8%
growth (SK-MEL-5 melanoma): 66.3%
growth (UACC-62 melanoma): 73.1%
growth (LOX IMVI melanoma): 89.4%
growth (SK-MEL-28 melanoma): 112%

CC(=O)Nc1cc2c(cc1Cl)Cc1cc(Cl)ccc1-2
growth (DU-145 prostate): 106%
growth (K-562 leukemia): 108%
growth (MALME-3M melanoma): 113%
growth (RXF 393 renal): 98.7%
growth (SF-268 CNS): 88.4%
growth (SF-295 CNS): 109%
growth (SF-539 CNS): 88.1%
growth (UACC-257 melanoma): 88.9%
growth (M14 melanoma): 106%
growth (HCT-15 colon): 85.9%
growth (HT29 colon): 99.4%
growth (SNB-75 CNS): 64.1%
growth (U251 CNS): 89.1%
growth (PC-3 prostate): 86.1%
growth (SK-MEL-5 melanoma): 86.6%
growth (LOX IMVI melanoma): 89.7%
growth (SK-MEL-28 melanoma): 104%

Cc1ccc(C(=O)/C=C/c2ccccc2)s1
growth (DU-145 prostate): 92%
growth (K-562 leukemia): 108%
growth (MDA-MB-231 breast): 112%
growth (RXF 393 renal): 94.3%
growth (SF-268 CNS): 99%
growth (SF-295 CNS): 92.6%
growth (SF-539 CNS): 132%
growth (UACC-257 melanoma): 121%
growth (M14 melanoma): 86.9%
growth (HCT-15 colon): 107%
growth (HT29 colon): 107%
growth (SNB-75 CNS): 106%
growth (SNB-19 CNS): 99.1%
growth (U251 CNS): 95.8%
growth (PC-3 prostate): 111%
growth (SK-MEL-5 melanoma): 99.9%
growth (UACC-62 melanoma): 97.4%
growth (LOX IMVI melanoma): 79.1%
growth (SK-MEL-28 melanoma): 114%

c1ccc(CCCCc2ccc3ccccc3n2)cc1
growth (DU-145 prostate): 111%
growth (K-562 leukemia): 102%
growth (MALME-3M melanoma): 98.2%
growth (MDA-MB-231 breast): 106%
growth (SF-268 CNS): 99%
growth (SF-295 CNS): 106%
growth (SF-539 CNS): 101%
growth (UACC-257 melanoma): 103%
growth (M14 melanoma): 98.1%
growth (HCT-15 colon): 90.1%
growth (HT29 colon): 87.1%
growth (SNB-75 CNS): 93.6%
growth (SNB-19 CNS): 105%
growth (U251 CNS): 90.6%
growth (PC-3 prostate): 77.1%
growth (SK-MEL-5 melanoma): 109%
growth (UACC-62 melanoma): 102%
growth (LOX IMVI melanoma): 96.1%
growth (SK-MEL-28 melanoma): 104%

Fc1ccc(C(c2ccc(F)cc2)C(Cl)Cl)cc1
growth (DU-145 prostate): 104%
growth (K-562 leukemia): 91.2%
growth (MDA-MB-231 breast): 92.4%
growth (RXF 393 renal): 86.9%
growth (SF-268 CNS): 110%
growth (SF-295 CNS): 105%
growth (SF-539 CNS): 106%
growth (UACC-257 melanoma): 111%
growth (M14 melanoma): 103%
growth (HCT-15 colon): 104%
growth (HT29 colon): 97.7%
growth (SNB-75 CNS): 96.1%
growth (SNB-19 CNS): 101%
growth (U251 CNS): 103%
growth (PC-3 prostate): 92.2%
growth (SK-MEL-5 melanoma): 101%
growth (UACC-62 melanoma): 106%
growth (LOX IMVI melanoma): 96.3%
growth (SK-MEL-28 melanoma): 101%

O=C(O)Cc1ccc(O)c(O)c1
growth (DU-145 prostate): 113%
growth (K-562 leukemia): 102%
growth (MDA-MB-231 breast): 99.2%
growth (RXF 393 renal): 94.2%
growth (SF-268 CNS): 97.6%
growth (SF-295 CNS): 102%
growth (SF-539 CNS): 89.9%
growth (UACC-257 melanoma): 110%
growth (M14 melanoma): 96.5%
growth (HCT-15 colon): 96.4%
growth (HT29 colon): 115%
growth (SNB-75 CNS): 68.8%
growth (SNB-19 CNS): 102%
growth (U251 CNS): 109%
growth (PC-3 prostate): 106%
growth (SK-MEL-5 melanoma): 94.1%
growth (UACC-62 melanoma): 105%
growth (LOX IMVI melanoma): 107%
growth (SK-MEL-28 melanoma): 103%

COc1cc(C2CC(c3ccccc3)=NN2C(C)=O)cc(OC)c1OC (centres undefined)
growth (DU-145 prostate): 49.3%
growth (K-562 leukemia): 36.9%
growth (MDA-MB-231 breast): 75.3%
growth (RXF 393 renal): 55%
growth (SF-268 CNS): 46.2%
growth (SF-295 CNS): 7.61% (active)
growth (SF-539 CNS): 28.3%
growth (UACC-257 melanoma): 64%
growth (M14 melanoma): 29.7%
growth (HCT-15 colon): 25.6%
growth (HT29 colon): 11.4%
growth (SNB-75 CNS): -17.1% (active)
growth (SNB-19 CNS): 49%
growth (U251 CNS): 27.7%
growth (PC-3 prostate): 37.3%
growth (SK-MEL-5 melanoma): 35.3%
growth (UACC-62 melanoma): 44.6%
growth (LOX IMVI melanoma): 41.7%
growth (SK-MEL-28 melanoma): 59.3%

C=CCNCCN1C(=O)c2ccc3c4c(ccc(c24)C1=O)C(=O)N(CCNCC=C)C3=O
growth (DU-145 prostate): -87.7% (active)
growth (K-562 leukemia): 1.43% (active)
growth (MDA-MB-231 breast): 5.12% (active)
growth (RXF 393 renal): -74.3% (active)
growth (SF-268 CNS): -17.5% (active)
growth (SF-295 CNS): -73.1% (active)
growth (SF-539 CNS): -90.6% (active)
growth (UACC-257 melanoma): -90.3% (active)
growth (M14 melanoma): -84.3% (active)
growth (HCT-15 colon): -67.4% (active)
growth (HT29 colon): -44.9% (active)
growth (SNB-75 CNS): -37.9% (active)
growth (SNB-19 CNS): -88.1% (active)
growth (U251 CNS): -89.4% (active)
growth (PC-3 prostate): -7.8% (active)
growth (SK-MEL-5 melanoma): -95.4% (active)
growth (UACC-62 melanoma): -74.9% (active)
growth (LOX IMVI melanoma): -78.8% (active)
growth (SK-MEL-28 melanoma): -57% (active)
